KCNQ2 block: KCNQ2 (rat) channel inhibition | B-score at 10 µM | O88943 | CHO-K1 KCNQ2, FluxOR thallium flux, 20 min; hits give low values | 310,000 tested, 1.1% active;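 active means fluorescence ratio B-score at most minus 3 library SDs, with starting brightness B-score within 2 library SDs, cut at about -5.5 in these data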
KCNQ2 enhance: potentiators of rat KCNQ2 potassium channel; O88943; CHO-K1 KCNQ2, FluxOR thallium flux fluorescence; hits give high values; B-score at 10 µM; 310,000 tested, 0.54% active; AID 2239;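 active means fluorescence ratio B-score at least 3 SD of library B-scores, with initial fluorescence B-score within 3 of them, cut at about 5.3 in these data; same plate scores as AID 2156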;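 further: B-score of peak minus minimum over baseline fluorescence ratio after K+ and Tl+ stimulus; positive B-score means potentiation of KCNQ2 with more thallium influx and brighter signal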
KCNQ2 inh conf: rat KCNQ2 channel inhibition, confirmatory screen; shares compounds with KCNQ2 block; KCNQ2-expressing cells, thallium flux; hits give low values; activity change, negative = inhibition, % at 10 µM; 1,000 tested, 57% active; AID 493025
KCNQ1 spec: selectivity of KCNQ2 inhibitors against human KCNQ1; activity change, negative = inhibition, % at 10 µM; shares compounds with KCNQ2 block; 1,000 tested, 15% active; KCNQ1-expressing cells, FluxOR thallium flux fluorescence; hits give low values;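 active means activity change at least 3 SD of negative controls below their mean in both duplicate wells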;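 further: CHO cells stably transfected with KCNQ1 and depolarized by potassium stimulus; peak minus minimum fluorescence over baseline after thallium addition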
Target sequence (P51787 whole entry, looked up): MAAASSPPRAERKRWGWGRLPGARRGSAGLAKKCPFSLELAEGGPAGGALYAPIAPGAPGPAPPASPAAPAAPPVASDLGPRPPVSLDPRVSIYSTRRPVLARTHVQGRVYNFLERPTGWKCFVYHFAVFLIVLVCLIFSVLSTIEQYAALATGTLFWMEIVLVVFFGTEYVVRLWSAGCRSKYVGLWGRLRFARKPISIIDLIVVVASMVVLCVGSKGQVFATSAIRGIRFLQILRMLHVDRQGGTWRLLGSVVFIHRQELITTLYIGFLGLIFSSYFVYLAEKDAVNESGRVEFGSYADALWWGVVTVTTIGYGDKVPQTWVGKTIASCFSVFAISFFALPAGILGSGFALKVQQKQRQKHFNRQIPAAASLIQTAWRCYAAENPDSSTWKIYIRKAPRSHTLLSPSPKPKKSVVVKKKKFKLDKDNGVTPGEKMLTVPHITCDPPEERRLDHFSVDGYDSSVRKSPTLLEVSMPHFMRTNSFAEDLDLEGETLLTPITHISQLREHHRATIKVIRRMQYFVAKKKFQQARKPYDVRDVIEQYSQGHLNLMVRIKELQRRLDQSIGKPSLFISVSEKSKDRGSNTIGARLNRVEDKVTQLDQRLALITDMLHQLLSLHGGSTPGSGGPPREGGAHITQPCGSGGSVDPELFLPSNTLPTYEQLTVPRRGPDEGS
CHO parental ctr: KCNQ2 inhibitor counter-screen hit in parental CHO cells. shares compounds with KCNQ2 block. thallium flux counter-screen; hits give low values. activity change, % at 10 µM. 1,000 tested, 14% active. AID 493029
KCNQ2 inh confirm: blocks rat KCNQ2 current in automated patch clamp; shares compounds with KCNQ2 block; KCNQ2-expressing cells; calls only at 10 µM; 550 tested, 49% active
Of the large screens only hits and unclear results are named; the others gave an inactive call (follow-up assays come after a bar, where shown). The list is not random: actives were taken first. Their share in the collection is about 1.6%. Unless noted, how the calls were made is not given here.

COc1ccc(Br)cc1CNC(=O)CN1C(=O)C(c2ccccc2)Oc2cccnc21 (centres undefined)	KCNQ2 block -7 | KCNQ2 inh conf -26% | KCNQ1 spec inactive | CHO parental ctr inactive | KCNQ2 inh confirm active
Cc1cc(Cl)cc(C)c1OCCNCc1ccccc1	KCNQ2 block -6.9 | KCNQ2 inh conf inactive | KCNQ1 spec inactive | CHO parental ctr inactive
CCn1c(=O)c(C(=O)NCc2ccccc2OC)c(O)c2ccccc21	none (no result: KCNQ2 enhance)
COc1cc(OC)cc(C(=O)NCCOC23CC4CC(CC(C4)C2)C3)c1	none (no result: KCNQ2 enhance)
COc1ccccc1-c1cc(C(F)(F)F)nc(N2CCCCC2)n1	KCNQ2 block -9.7 | KCNQ2 inh conf inactive | KCNQ1 spec inactive | CHO parental ctr inactive
Cc1oc2c(c1C(=O)O)C(=O)c1ccccc1C2=O	none
O=C1CC(c2ccc(O)c(O)c2)Oc2cc(O)cc(O)c21 (centres undefined)	none
CCN1C(=O)/C(=C/N(C(C)=O)c2ccccc2)N(c2ccccc2)C1=S	KCNQ2 block -9.6 | KCNQ2 inh conf inactive | KCNQ1 spec inactive | CHO parental ctr inactive
CCCC12CN3CC(CCC)(CN(C1)C3c1ccco1)C2=O (centres undefined)	none
CCC(C)Sc1cccc(-c2nc3cc(C)ccn3c2NCc2ccccc2)c1 (centres undefined)	KCNQ2 block -6.7 | KCNQ2 inh conf inactive | KCNQ1 spec inactive | CHO parental ctr inactive
O=S(=O)(Nc1cccc(-c2nnco2)c1)c1ccc(Cl)cc1	none
Cc1cccc(N2CCN(C(=O)c3cn(C)c(=O)c4c3c3ccccc3n4C)CC2)c1C	none (no result: KCNQ2 enhance)
O=C(COc1ccc(Cl)cc1Cl)N(c1ccccn1)C1CCCCC1	KCNQ2 block -6.92 | KCNQ2 inh conf -35.0% | KCNQ1 spec inactive | CHO parental ctr inactive | KCNQ2 inh confirm active
CCn1ncc(Br)c1C(=O)Nc1ccc(-c2ccno2)cc1	none
CC1=C(C(=O)OC(C)(C)C)C(c2cccc3ccccc23)NC(=O)N1 (centres undefined)	none (no result: KCNQ2 enhance)
Cc1cc(C)n2nc(SCC(=O)NC3CCCCC3)nc2n1	none (no result: KCNQ2 enhance)
Cn1c(O)c(N=Nc2ccccc2)c2ccccc21	none
CCN1C(=O)C(CC(=O)Nc2ccc(OC)cc2)N(CCc2ccccc2)C1=S (centres undefined)	none (no result: KCNQ2 enhance)
Cc1c(-c2ccccc2)nc2ccccc2c1C(=O)O	none
COc1cc(OC)cc(N(C(=O)c2snc(C(N)=O)c2N)C(C(=O)NCC2CCCO2)c2ccc(C)o2)c1 (centres undefined)	none
CCc1ccc(CNC(=O)CCC(=O)N2Cc3cccc(OC)c3Oc3ncccc32)cc1	none
C=CCC1(CC=C)CCCN1C(=O)C1CCC(=O)N(CCc2ccc(Cl)cc2)C1 (centres undefined)	KCNQ2 block -8.2 | KCNQ2 inh conf -29% | KCNQ1 spec inactive | CHO parental ctr inactive | KCNQ2 inh confirm active
COc1cccc(NC(=O)CN(C)C(=O)/C=C/c2cn(-c3ccccc3)nc2-c2ccc(C)cc2)c1	KCNQ2 block -9.1 | KCNQ2 inh conf -22% | KCNQ1 spec inactive | CHO parental ctr inactive | KCNQ2 inh confirm inactive
CC(C)c1ccc(C2NC(=O)CCC2[N+](=O)[O-])cc1 (centres undefined)	none (no result: KCNQ2 enhance)
CN1CCN(C(=O)C2CCN(c3ncc(C(F)(F)F)cc3Cl)CC2)CC1	none (no result: KCNQ2 enhance)
Cc1ccc(-c2nc(C(=O)NCC3CCCO3)cc3c2[nH]c2ccccc23)cc1 (centres undefined)	KCNQ2 block -12 | KCNQ2 inh conf -28% | KCNQ1 spec inactive | CHO parental ctr inactive | KCNQ2 inh confirm inactive
CC(C)(C)NC(=O)CN(Cc1ccco1)C(=O)CCC(=O)Nc1nccs1	none (no result: KCNQ2 enhance)
O=c1ccc(-c2ccccc2)nn1Cc1ccc(F)cc1Cl	none
CC(C)(C)c1ccc(OCC(=O)N(c2ccccn2)C2CCCCC2)cc1	none (no result: KCNQ2 enhance)
COc1ccccc1NC(=O)CNC(=O)Cn1cnc2sc(C)c(C)c2c1=O	none (no result: KCNQ2 enhance)
COc1ccc(-c2csc(NC(=S)NC(=O)c3ccco3)n2)cc1	none
O=C(CSc1ncnc2c1nnn2Cc1ccccc1F)NCC1CCCO1 (centres undefined)	none (no result: KCNQ2 enhance)
CCCCn1cnc2c(c(-c3ccccc3)c(-c3ccccc3)n2Cc2ccco2)c1=N	KCNQ2 block -7.6 | KCNQ2 inh conf -27% | KCNQ1 spec inactive | CHO parental ctr inactive | KCNQ2 inh confirm inactive
CCCN(CCC)S(=O)(=O)c1ccc(Cl)c([N+](=O)[O-])c1	none (no result: KCNQ2 enhance)
CCC(C)(C)n1nnnc1C(c1ccc(C)cc1)N(Cc1ccco1)Cc1cccs1 (centres undefined)	KCNQ2 block -9.9 | KCNQ2 inh conf inactive | KCNQ1 spec inactive | CHO parental ctr inactive
CSc1ccc(S(=O)(=O)NCc2ccccc2)cc1	none (no result: KCNQ2 enhance)
COc1ccc(OC)c(C(=O)NC(CC(N)=O)c2ccc(N3CCN(c4ccccn4)CC3)c([N+](=O)[O-])c2)c1 (centres undefined)	none (no result: KCNQ2 enhance)
COc1ccc(Nc2nc(C(=O)NCc3ccco3)cs2)cc1	none (no result: KCNQ2 enhance)
COc1ccc(-c2cc(C(=O)N3CCCCCC3)c3cc(C)ccc3n2)cc1	KCNQ2 block -8.5 | KCNQ2 inh conf -30% | KCNQ1 spec inactive | CHO parental ctr inactive | KCNQ2 inh confirm active
CC(C)CCNC(=O)C(c1cccnc1)N(CCc1ccccc1)C(=O)Cn1nnc2ccccc21 (centres undefined)	none (no result: KCNQ2 enhance)
Cc1nn(-c2ccccc2)c(C)c1NC(=O)COC(=O)c1cccc(OC(F)F)c1	none (no result: KCNQ2 enhance)
c1ccc(-c2cc3c(N4CCN(c5ncccn5)CC4)ncnc3s2)cc1	none (no result: KCNQ2 enhance)
CC(=O)NCC(=O)OCC(=O)N1c2ccccc2Sc2ccccc21	none
CCOC(=O)c1c(-c2cccs2)csc1NC(=O)COC(=O)c1c(C)noc1C	KCNQ2 block -10 | KCNQ2 inh conf -24% | KCNQ1 spec inactive | CHO parental ctr inactive | KCNQ2 inh confirm inactive
CCCn1c(=O)c(C(=O)NCc2ccccc2OC)c(O)c2ccccc21	KCNQ2 block -7.62 | KCNQ2 inh conf inactive | KCNQ1 spec inactive | CHO parental ctr inactive
COc1cc2c(C(=O)N3CCN(c4ccccc4)CC3)c(C)oc2cc1Br	KCNQ2 block -7.42 | KCNQ2 inh conf -37.0% | KCNQ1 spec inactive | CHO parental ctr inactive | KCNQ2 inh confirm active
COc1ccc(S(=O)(=O)N2CCCCCC2)cc1C(=O)N(C)Cc1ccc(Cl)cc1Cl	KCNQ2 block -8.5 | KCNQ2 inh conf inactive | KCNQ1 spec inactive | CHO parental ctr inactive
O=S(=O)(c1ccc(Cl)cc1)N1CCCC1c1nc2ccccc2s1 (centres undefined)	none (no result: KCNQ2 enhance)
Cc1ccccc1Nc1ccc([N+](=O)[O-])cn1	none
O=C(C1CC1)N1N=C(C2CCCCC2)CC1(O)C(F)(F)F (centres undefined)	none (no result: KCNQ2 enhance)
COC(=O)C1=C(C)N(CCCC(=O)O)C(=O)NC1c1cccc(Cl)c1Cl (centres undefined)	none
Cc1cccc(C)c1NC(=O)c1sccc1SCc1cccc(C(F)(F)F)c1	none (no result: KCNQ2 enhance)
COC(=O)CC1COc2ccccc2N1C(=O)c1ccc(C(C)(C)C)cc1 (centres undefined)	KCNQ2 block -6.8 | KCNQ2 inh conf -29% | KCNQ1 spec inactive | CHO parental ctr inactive | KCNQ2 inh confirm active

Screens as filed in PubChem BioAssay.
